# Results reported in PubChem BioAssay (EPA / NIEHS).
# Results filed as inconclusive are left out. Active and inactive are the calls of the source. Rule for the calls, unless noted: active = hit-call score of the fitted dose curve at least 0.9, where 1 is the maximum; inactive = score below 0.9.
# Tests used:
# [1] = ACEA_ER_80hr: ACEA Biosciences xCELLigence Real-Time Cell Analysis on Estrogen Receptor Agonism for Proliferation (AID 2282667; active = hit-call score of the fitted dose curve at least 0.9, where 1 is the maximum); conditions: T47D proliferation, impedance (xCELLigence), 80 h
# How it was run: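 T47D human breast cells were seeded on electrode plates, monitored overnight, then exposed continuously to compounds in eight-point 1:4 dilutions from 100 uM (max 0.5% DMSO). Impedance-based growth was read at 80 h, fitted upward relative to DMSO.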
# [2] = APR_HepG2_CellCycleArrest_24hr: Apredica 24-hour HepG2 Assay for Cell Cycle Arrest (AID 2282905); conditions: imaging, actives raise or lower the signal;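 note: cell cycle arrest scored as ratio of 2N to 4N nuclear DNA content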
# How it was run: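 Step one: dose HepG2 with test compounds, 0.39–200 uM, 0.5% DMSO, 24 hr. Step two: fix, permeabilize, stain nuclei with Hoechst 33342. Step three: image six fields per well at 20x, quantify DNA content, fit bidirectionally relative to DMSO.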
# [3] = APR_HepG2_NuclearSize_24hr: Apredica 24-hour HepG2 Assay for Nuclear Size (AID 2282907); conditions: high-content imaging, actives raise or lower the signal
# How it was run: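 After fixation and permeabilization, 24-hr-treated HepG2 cells were stained with Hoechst 33342 and imaged on an ArrayScan (20x). Doses spanned 0.39–200 uM in duplicate. Nuclear diameter changes in either direction were fitted relative to 0.5% DMSO controls.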
# [4] = APR_HepG2_CellLoss_24hr: Apredica 24-hour HepG2 Assay for Cell Loss (AID 2282908); conditions: high-content imaging;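 for AC50: fit in both directions so a hit may be cell loss or gain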
# How it was run: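 Duplicate wells received compound at ten concentrations (0.39–200 uM; final DMSO 0.5% v/v). After fixation with formaldehyde, nuclei stained with Hoechst 33342 were imaged at 20x. Loss or gain of cell count was fitted relative to DMSO controls.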
# [5] = APR_HepG2_MicrotubuleCSK_24hr: Apredica 24-hour HepG2 Assay for Microtubule CSK Stabilty (AID 2282909); conditions: HepG2 microtubule cytoskeleton imaging, actives raise or lower the signal
# How it was run: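 Microtubule stability is scored from tubulin immunofluorescence in fixed HepG2 cells imaged at 20x. Cells receive ten compound concentrations up to 200 uM for 24 h; taxol and DMSO serve as positive and negative controls.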
# [6] = APR_HepG2_MitoticArrest_24hr: Apredica 24-hour HepG2 Assay for Mitotic Arrest (AID 2282910); conditions: high-content imaging, actives raise or lower the signal
# How it was run: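 Treatment lasted 24 hr in the human HepG2 line at 0.39–200 uM, solvent held at 0.5% DMSO. Fixed cells were stained with Hoechst 33342 and anti-phospho-histone H3, imaged at 20x, and analysed by gain- or loss-of-signal fitting against DMSO.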
# [7] = APR_HepG2_MitoMembPot_24hr: Apredica 24-hour HepG2 Assay for Mitochondrial Membrane Potential (AID 2282911); conditions: imaging, actives raise or lower the signal
# How it was run: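 HepG2 human liver cells were exposed 24 hr to compounds at 0.39–200 uM (final DMSO 0.5% v/v) in duplicate. MitoTracker Red CMXRos (250 nM, 30 min) was loaded before formaldehyde fixation; fluorescence was imaged by ArrayScan HCS and fitted bidirectionally versus DMSO.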
# [8] = APR_HepG2_MitoMass_24hr: Apredica 24-hour HepG2 Assay for Mitochondrial Mass (AID 2282912); conditions: high-content imaging, actives raise or lower the signal
# How it was run: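 Readout: fluorescence of MitoTracker Red CMXRos (250 nM, added 30 min pre-fixation) in fixed HepG2 cells imaged by HCS. Exposure lasted 24 hr at 0.39–200 uM; increases and decreases were both fitted relative to DMSO.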
# [9] = APR_HepG2_p53Act_24hr: Apredica 24-hour HepG2 Assay for p53 Activation (AID 2282913); conditions: high-content imaging, actives raise or lower the signal;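 note: p53 protein immunofluorescence averaged per cell in HepG2 with Hoechst nuclei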
# How it was run: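 HepG2 cells exposed 24 hr to compounds at 0.39–200 uM (10 concentrations, duplicate), final DMSO 0.5% v/v. After formaldehyde fixation and Triton permeabilization, p53 was immunolabeled (sheep anti-p53, Cy5 secondary) with Hoechst 33342 nuclear counterstain, then imaged by high-content fluorescence microscopy.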
# [10] = APR_HepG2_CellCycleArrest_72hr: Apredica 72-hour HepG2 Assay for Cell Cycle Arrest (AID 2282914); conditions: high-content imaging, actives raise or lower the signal
# How it was run: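 HepG2 cells were exposed to compounds at 0.39–200 uM (0.5% v/v DMSO final, duplicates) for 72 hr, fixed in 3.7% formaldehyde, permeabilized and stained with Hoechst 33342. Nuclear DNA content was quantified by high-content imaging; gain or loss of signal was fitted bidirectionally against DMSO.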
# [11] = APR_HepG2_CellLoss_72hr: Apredica 72-hour HepG2 Assay for Cell Loss (AID 2282915); conditions: high-content imaging
# How it was run: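 HepG2 cells were exposed for 72 hr to compounds at 0.39–200 uM (ten concentrations, duplicate) in 0.5% v/v final DMSO. Nuclei were stained with Hoechst 33342 after 3.7% formaldehyde fixation, imaged at 20x, and counted; fits bidirectional versus DMSO.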
# [12] = APR_HepG2_CellCycleArrest_1hr: Apredica 1-hour HepG2 Assay for Cell Cycle Arrest (AID 2282666); conditions: high-content imaging, actives raise or lower the signal
# How it was run: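 Cell cycle arrest scored from nuclear DNA content (Hoechst 33342) using high-content imaging of fixed HepG2 cells after 1 h treatment across 0.39–200 uM, in duplicate. Gain or loss fitted relative to 0.5% DMSO.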
# [13] = APR_HepG2_CellLoss_1hr: Apredica 1-hour HepG2 Assay for Cell Loss (AID 2282668); conditions: high-content imaging;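 note: curves fitted both ways against DMSO so gain or loss of cells counts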
# How it was run: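 Cell number comes from high-content imaging of Hoechst-labelled nuclei in fixed HepG2 cells. Cells were exposed for 1 h to ten concentrations from 0.39 to 200 uM in 0.5% DMSO. Gain or loss was fitted against DMSO controls.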
# [14] = APR_HepG2_MicrotubuleCSK_1hr: Apredica 1-hour HepG2 Assay for Microtubule CSK Stabilty (AID 2282669); conditions: HepG2 microtubule cytoskeleton imaging, actives raise or lower the signal
# How it was run: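 Alpha-tubulin immunofluorescence, imaged by automated high-content microscopy with Hoechst nuclear segmentation, measured cytoskeletal change after 1 h dosing of HepG2 at 0.39–200 uM in 0.5% DMSO. Activity fitted in both directions relative to DMSO.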
# [15] = APR_HepG2_NuclearSize_1hr: Apredica 1-hour HepG2 Assay for Nuclear Size (AID 2282670); conditions: high-content imaging, actives raise or lower the signal
# How it was run: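 Nuclear size measured by high-content imaging of Hoechst 33342 nuclear stain after formaldehyde fixation; human HepG2 line exposed 1 hr to compounds at 0.39–200 uM in 0.5% DMSO, with bidirectional curve fitting relative to DMSO.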
# [16] = APR_HepG2_MitoticArrest_1hr: Apredica 1-hour HepG2 Assay for Mitotic Arrest (AID 2282672); conditions: high-content imaging, actives raise or lower the signal
# How it was run: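 Ten-point concentration series (0.39 to 200 uM, duplicates, 0.5% v/v DMSO) applied to human HepG2 liver cells for 1 hr. High-content imaging of phospho-histone H3 and Hoechst-stained nuclei after fixation and permeabilization; DMSO-normalised bidirectional fit.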
# [17] = APR_HepG2_P-H2AX_1hr: Apredica 1-hour HepG2 Assay for H2AX Phosphorylation (AID 2282673); conditions: high-content imaging, actives raise or lower the signal
# How it was run: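 Phospho-H2A.x immunofluorescence (1:200, FITC secondary) plus Hoechst nuclear stain, quantified by high-content imaging in HepG2 after 1 hr compound exposure. Ten concentrations, 0.39 to 200 uM, in duplicate with 0.5% DMSO; fit both directions against DMSO.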
# [18] = APR_HepG2_MitoMass_1hr: Apredica 1-hour HepG2 Assay for Mitochondrial Mass (AID 2282674); conditions: high-content imaging, actives raise or lower the signal
# How it was run: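 Mitochondrial mass is taken from MitoTracker Red CMXRos (250 nM, 30 min, pre-fixation) fluorescence imaged at 20x in HepG2 cells. Exposure lasted 1 hr across ten concentrations, 0.39 to 200 uM, 0.5% DMSO; DMSO baseline, bidirectional fitting.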
# [19] = APR_HepG2_MitoMembPot_1hr: Apredica 1-hour HepG2 Assay for Mitochondrial Membrane Potential (AID 2282675); conditions: imaging, actives raise or lower the signal
# How it was run: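 Mitochondrial membrane potential read as MitoTracker Red CMXRos intensity by automated imaging of fixed HepG2 cells. Dye at 250 nM for 30 min pre-fixation; compounds 0.39 to 200 uM for 1 hour, duplicate wells, 0.5% DMSO.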
# [20] = APR_HepG2_StressKinase_1hr: Apredica 1-hour HepG2 Assay for Stress Kinase (AID 2282906); conditions: HepG2 stress kinase (phospho-c-Jun) imaging, actives raise or lower the signal
# How it was run: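 High-content imaging of phospho-c-Jun immunostaining (with Hoechst nuclear identification) after a 1 h exposure of HepG2 cells to 10 concentrations from 0.39 to 200 uM, final DMSO 0.5%. Fitted bidirectionally against DMSO.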
compound,measurement,setting,value
Cc1cc(O)ccc1Cl,outcome,[1],inactive
same,outcome,[2],inactive
same,outcome,[3],inactive
same,outcome,[4],inactive
same,outcome,[5],inactive
same,outcome,[6],inactive
same,outcome,[7],inactive
same,outcome,[8],inactive
same,outcome,[9],inactive
same,outcome,[10],inactive
same,outcome,[11],inactive
O=C(N[C@H]1CN2CCC1CC2)c1cc2ccoc2cn1,outcome,[1],inactive
same,outcome,[2],inactive
same,outcome,[3],inactive
same,outcome,[4],inactive
same,outcome,[5],inactive
same,outcome,[6],inactive
same,AC50,[7],0.0336 µM (active)
same,outcome,[8],inactive
same,outcome,[9],inactive
same,outcome,[10],inactive
same,outcome,[11],inactive
CCCCCCCCOC(=O)c1ccccc1C(=O)OCCCCCCCC,AC50,[1],75.4 µM (active)
same,outcome,[2],inactive
same,outcome,[3],inactive
same,outcome,[4],inactive
same,outcome,[5],inactive
same,outcome,[6],inactive
same,outcome,[7],inactive
same,outcome,[8],inactive
same,outcome,[9],inactive
same,outcome,[10],inactive
same,outcome,[11],inactive
Sc1ccccc1,outcome,[1],inactive
CCC(C)(CC)c1cc(NC(=O)c2c(OC)cccc2OC)on1,outcome,[12],inactive
same,outcome,[13],inactive
same,outcome,[14],inactive
same,outcome,[15],inactive
same,outcome,[16],inactive
same,outcome,[17],inactive
same,outcome,[18],inactive
same,outcome,[19],inactive
same,outcome,[2],inactive
same,outcome,[20],inactive
same,outcome,[3],inactive
same,outcome,[4],inactive
same,outcome,[5],inactive
same,outcome,[6],inactive
same,outcome,[7],inactive
same,outcome,[8],inactive
same,AC50,[11],66.4 µM (active)
O=C(O)C(F)(F)C(F)(F)C(F)(F)C(F)(F)C(F)(F)F,outcome,[1],inactive
same,outcome,[2],inactive
same,outcome,[3],inactive
same,outcome,[4],inactive
same,outcome,[5],inactive
same,outcome,[6],inactive
same,outcome,[7],inactive
same,outcome,[8],inactive
same,outcome,[9],inactive
same,outcome,[10],inactive
same,outcome,[11],inactive
CC(C)C(=O)OCC(C)(C)C(OC(=O)C(C)C)C(C)C (configuration not stated),outcome,[1],inactive
same,outcome,[2],inactive
same,outcome,[3],inactive
same,outcome,[4],inactive
same,outcome,[5],inactive
same,outcome,[6],inactive
same,outcome,[7],inactive
same,outcome,[8],inactive
same,outcome,[9],inactive
same,outcome,[11],inactive
O=NN(c1ccccc1)c1ccccc1,outcome,[1],inactive
same,outcome,[2],inactive
same,outcome,[3],inactive
same,outcome,[4],inactive
same,outcome,[5],inactive
same,outcome,[6],inactive
same,outcome,[7],inactive
same,outcome,[8],inactive
same,outcome,[9],inactive
same,outcome,[11],inactive
C=CC(N)=O,outcome,[1],inactive
same,outcome,[2],inactive
same,outcome,[3],inactive
same,outcome,[4],inactive
same,outcome,[5],inactive
same,outcome,[6],inactive
same,outcome,[7],inactive
same,outcome,[8],inactive
same,outcome,[9],inactive
same,outcome,[11],inactive
O=C(O)C(F)(F)C(F)(F)C(F)(F)C(F)(F)C(F)(F)C(F)(F)C(F)(F)C(F)(F)C(F)(F)F,outcome,[1],inactive
same,outcome,[2],inactive
same,AC50,[3],130 µM (active)
same,AC50,[4],108 µM (active)
same,outcome,[5],inactive
same,AC50,[6],106 µM (active)
same,outcome,[7],inactive
same,AC50,[8],109 µM (active)
same,AC50,[9],97.4 µM (active)
same,AC50,[11],96 µM (active)
